In the supplement of paper PMC5919970:
Counter-ions that a name gives are not always drawn. Whole data set: some 2,000 compounds, median “fractional viability relative to vehicle” near 0.92, cut for the lowest 2% near 0.11. The sample as a whole holds a higher share of the lowest values than the screen did.

Test system: TYKNU
Test: fractional viability relative to vehicle; TYKNU is a high-grade serous ovarian cancer line; higher = less growth inhibition
Settings: 72 h, genotype: OPA1 knockout (sgOPA1 #2)
Summary of the method: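 Drug treatment lasted 72 h, with cells grown at 37 °C in 5% CO2 in RPMI 1640 supplemented with 10% FBS. Beforehand, TYKNU control cells or their lentiCRISPRv2 knockout derivatives had been seeded at 500 cells per well into drug-stamped 384-well plates carrying a ~2100-compound library at 2 or 10 μM, in duplicate. Viability came from Cell Titer Glo luminescence, with averaged duplicate treatment wells normalised to duplicate control wells in the same plate position.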

Compound | fractional viability (2uM) | fractional viability (10uM)
CC(=O)[C@]1(O)Cc2c(O)c3c(c(O)c2[C@@H](O[C@H]2C[C@H](N)[C@H](O)[C@H](C)O2)C1)C(=O)c1ccccc1C3=O [Idarubicin HCl] | 0.56 | 0.0586
Cn1cc(CNCC2CCN(c3ncc(C(=O)NO)cn3)CC2)c2ccccc21 | 0.224 | 0.19
CC(C)(C)NCC(O)COc1cccc2c1CCC(=O)N2 (stereo not drawn) [Carteolol HCl] | 0.973 | 0.93
CN(C)CCNC(=O)c1cccn2c(=O)c3cc4ccccc4cc3nc12 | 0.61 | 0.294
COC(=O)c1ccc2c(c1)NC(=O)/C2=C(\Nc1ccc(N(C)C(=O)CN2CCN(C)CC2)cc1)c1ccccc1 [Nintedanib (BIBF 1120)] | 1.32 | 0.372
Cc1ccc(S(=O)(=O)c2ccc([N+](=O)[O-])o2)cc1 | 0.0667 | 0.0291
Cc1nn(-c2ccccc2)c(C)c1C=NN1CCN(Cc2ccccc2)CC1 | 0.946 | 0.905
CC(C)c1nc(N(C)S(C)(=O)=O)nc(-c2ccc(F)cc2)c1/C=C/[C@@H](O)C[C@@H](O)CC(=O)O [Rosuvastatin Calcium] | 1.06 | 1.07
CN(C)c1ccc(C(=C2C=CC(=[N+](C)C)C=C2)c2ccc(N(C)C)cc2)cc1 [Crystal Violet] | 0.323 | 0.0953
CCc1cccc(CC)c1NC(=O)N1Cc2[nH]nc(NC(=O)c3ccc(N4CCN(C)CC4)cc3)c2C1 | 1.02 | 0.885
O=C(O)CCCCC(CCSCc1ccccc1)SCc1ccccc1 (stereo not drawn) | 1.23 | 0.919
O=C(O)CCNC(=O)c1ccccc1 [Betamipron] | 1.14 | 0.982
O=[N+]([O-])c1cn2c(n1)OC[C@@H](OCc1ccc(OC(F)(F)F)cc1)C2 | 1.15 | 1.66
CCS(=O)(=O)N1CCN(c2ccc(Nc3ncc(C(N)=O)c(NC4CC4)n3)cc2)CC1 | 0.781 | 0.496
CC1(C)C=C(CN2C/C(=C\c3ccc(F)cc3)C(=O)/C(=C/c3ccc(F)cc3)C2)C(C)(C)N1O | 0.837 | 0.79
Nc1cccc2c1CN(C1CCC(=O)NC1=O)C2=O (stereo not drawn) [Lenalidomide (CC-5013)] | 1.14 | 1.02
CC1=CC(=O)c2ccccc2C1=O [Menadione] | 0.94 | 0.75
C=CC(=O)Nc1cccc(Sc2nc(Nc3ccc(N4CCN(C)CC4)cc3)ncc2Cl)c1 | 1.31 | 0.1
c1cc(-c2cnn3cc(-c4ccc(N5CCNCC5)cc4)cnc23)c2cccnc2c1 | 0.104 | 0.0761
C=C1[C@H](CO)[C@@H](O)C[C@@H]1n1cnc2c(=O)[nH]c(N)nc21 [Entecavir Hydrate] | 1.01 | 0.935
CCN(CC)CCCC(C)Nc1nc(C)cc(Nc2ccc3nc(C)cc(N)c3c2)n1 (stereo not drawn) | 0.891 | 0.898
CC[C@@]1(O)C(=O)OCc2c1cc1n(c2=O)Cc2cc3cc(O)ccc3nc2-1 [(S)-10-Hydroxycamptothecin] | 0.179 | 0.157
NS(=O)(=O)NCCNc1nonc1/C(=N/O)Nc1ccc(F)c(Br)c1 | 0.817 | 0.783
